14 compounds from PubChem BioAssay (NCATS) can be followed below.

SMILES strings stand for the structures. Records with an inconclusive call do not appear. Where a call stands in place of a potency, no number is given. Active and inactive are the calls of the source. The call rests on the fitted dose curve; in most records, active means well fitted inhibition curve with a large enough effect; inconclusive means small, poorly fitted or top-dose-only effect; inactive means flat fitted curve, though single readings scatter.

A short description of the experiment: P-glycoprotein substrates identified in KB-8-5-11 adenocarcinoma cell line, qHTS therapeutic library screen (AID 1346987). Further: nearly all actives have a fitted effect of over 65% in size. In a few lines: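 Compounds are pinned in dose-response onto KB-8-5-11 cells (500 cells/well, colchicine-free medium) and left 72 h at 37 degree C. CellTiter-Glo luminescence then yields AC50 values.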
On the technique in general: In qHTS, concentration-response curves come from the screen itself.
Potency means the concentration at half of the fitted maximal effect.

Consider `CC1=CCC2C(C)(C)CCC[C@]2(C)[C@@]12CC[C@](C)(CC(=O)O)O2` (some centres undefined), for which the Potency entry was “inactive”.

For the compound `O=C(NCc1ccc(S(=O)(=O)c2cc(F)cc(F)c2)cc1)c1ccc2nccn2c1`, the Potency was 0.0184 µM (active).

As for `O=C(Nc1ccc(Cl)cc1F)c1ccccc1O`, the Potency was 7.31 µM (active).

In the case of `Cn1cncc1C(N)(c1ccc(Cl)cc1)c1ccc2c(c1)c(-c1cccc(Cl)c1)cc(=O)n2C` (centres undefined), the Potency was 3.26 µM (active).

Regarding `CC1CCC2(CO)C(C(=O)O)=CCCC2C1(C)CCc1ccoc1` (centres undefined), the Potency result was “inactive”.

On to `Cc1cc(OCc2nnc(SC3CCCC3)n2-c2cccnc2)ccc1-c1ccc(S(C)(=O)=O)cc1`, for which the Potency was 2.91 µM (active).

On to `CC1=C2C3OC(=O)C(C)C3(O)CCC2(C)CCC1O` (centres undefined), for which the Potency result was “inactive”.

For `C[C@@H]1CC[C@@]2(OC1)O[C@H]1C[C@H]3[C@@H]4CC=C5C[C@@H](O)CC[C@]5(C)[C@H]4CC[C@]3(C)[C@H]1[C@@H]2C`, the Potency entry is “inactive”.

On to `CC1CC[C@]2(C(=O)O)CC[C@]3(C(=O)O)C(=CCC4[C@@]5(C)CC[C@H](O[C@@H]6O[C@H](CO)[C@@H](O)[C@H](O)[C@H]6O)C(C)(C)C5CC[C@]43C)C2C1C` (some centres undefined), for which the Potency result is “inactive”.

Regarding `COc1cc2c(cc1OC)[C@@H]1[C@H](O)[C@@H](OC)C=C3CCN(C2)[C@H]31`, the Potency is 5.7 µM (active).

Consider `Cc1cc(C)c(Nc2ccnc(Nc3ccc(C#N)cc3)n2)c(C)c1`, for which the Potency was 9.2 µM (active).

As for `COC1C(CO)OC(n2cnc3c(=O)[nH]cnc32)C1O` (centres undefined), the Potency result was “inactive”.

On to `O=[N+]([O-])c1cn2c(n1)OCC(OCc1ccc(OC(F)(F)F)cc1)C2` (centres undefined), for which the Potency entry is “inactive”.

On to `CC[C@H]1OC(=O)[C@](C)(F)C(=O)[C@H](C)[C@@H](O[C@@H]2O[C@H](C)C[C@H](N(C)C)[C@H]2O)[C@](C)(OC)C[C@@H](C)C(=O)[C@@H](C)[C@H]2N(CCCCn3cc(-c4cccc(N)c4)nn3)C(=O)O[C@]12C`, for which the Potency result is “inactive”.
